The whole screen tested about 69,000 compounds, of which about 8,600 (12%) showed an effect of 50% or more. What follows is part of a selection rich in strong results, with near analogues and random picks from the rest.
System: Plasmodium berghei
Assay: Screen against P. berghei liver stage (PbLuc), transformed with Luciferase, at 10uM
Type: functional, HepG2
Conditions: tested at 10 uM

SMILES	INHIBITION [%]
COc1ccc(CC(=O)NC2CCN(CC(F)F)CC2)cc1OC	14.4
Cc1ccc(NC(=O)c2ccc(N3CCCCC3)nn2)c(Cl)c1	11.3
CS(=O)(=O)N[C@@H]1CCO[C@]2(CCN(C(=O)C3=CCCC3)C2)C1	21
Fc1cccc(-c2nnn3c2COC(CNc2ncccn2)C3)c1 (configuration not stated)	54.4
COc1cccc2c1OCC(CNC(=O)CSc1ccccn1)C2 (configuration not stated)	-52.3
CCC(C)(C)C(=O)N1C[C@@H]2C[C@@H](c3nnc(C)[nH]3)O[C@@H]2C1	30.5
CN(C)C(=O)c1nn(C)c2c1CN(Cc1ccc(F)cc1)C2	31.7
N#Cc1cccnc1N1CCCC(CO)(Cc2cccc(Cl)c2)C1 (configuration not stated)	-84
CCO[C@H]1CC[C@H]2[C@H]1OCCN2C(=O)COc1ccccc1	34.9
Cc1nc(-c2ccc(S(=O)(=O)N3CCOCC3)cc2)co1	14.8
c1ccc(O[C@@H]2CN(Cc3nccs3)[C@@H]3CCCO[C@@H]32)nc1	27.6
Cc1cc2ccccc2n1CCC(=O)NCCS(C)(=O)=O	0.426
O=C(NCC1(N2CCOCC2)CCSC1)Nc1ccc(F)cc1 (configuration not stated)	23.5
O=C(CCN1CCCC1)Nc1c2c(cc3c1CCC3)CCC2	6.29
COc1cc(NC2CCN(C3CCS(=O)(=O)CC3)CC2)ncn1	-15
CN1CCOC(CNC(=O)CCCOc2ccccc2F)C1 (configuration not stated)	52

SMILES	INHIBITION [%]
CC(C)(CNc1cccc(Cl)c1)NC(=O)C1CCCN(CC(N)=O)C1 (configuration not stated)	69.9
O=C(c1ccco1)N1CCO[C@@H]2CNCC[C@@H]2C1	-0.388
Cc1ccc(CN2CCc3onc(C(=O)N4CCCC4)c3C2)o1	23.6
O=C(c1cscn1)N1CCCC2(CCN2Cc2cccc(F)c2)C1 (configuration not stated)	64.7
O=C(c1ccncc1)N1CCN2C[C@H](Oc3cncnc3)C[C@H]2C1	23.3
CC(C(=O)N1CCCN(Cc2cscn2)CC1)N1CCOCC1 (configuration not stated)	-4.3
CCCC1CCCN(Cc2csc(-c3cnn(C)c3)n2)CC1 (configuration not stated)	55.9
Cc1nc(Nc2cnccn2)cc(C2CCCN2)n1 (configuration not stated)	34.9
CC(C)N1[C@H](Cn2cccn2)C[C@@H]2CN(Cc3ccoc3)CC[C@@H]21	57.9
O=C(NCCCO)c1nnsc1-c1ccccc1	46.6
COCC(C)Nc1ccc(-c2nc(Cc3ccc(F)cc3)no2)cn1 (configuration not stated)	49
CCCNC(=O)CCNC(=O)N1CCc2c(F)ccc(F)c2C1	71.7
Cc1ccccc1NC(=O)N1CC[C@@H]2CN(C)S(=O)(=O)[C@@H]2CC1	-6.05
COCCCS(=O)(=O)N1CCN(C(C)(C)CO)CC1	27.65
CNC(=O)Nc1cc(-c2ccc(Br)cc2)nn1CCO	-4.74
Cc1cc(Br)oc1C(=O)N1CCCN(CC(N)=O)CC1	30.3

— ChEMBL document CHEMBL4513216, “Probing the Open Global Health Chemical Diversity Library for Multistage-Active Starting Points for Next-Generation Antimalarials” (ACS Infect Dis, 2020)
